Source: PubChem BioAssay AID602145 (NMMLSC, 2011)
Activity calls are given as the source filed them.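 How the source made its calls: active means half-maximal potency of 10 µM or stronger, response changing by 30% or more across doses, valid fit; inactive means the rest.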

assay: GST-GSH bead binding interference, SAR follow-up, counter-screen for Rab7 GTPase inhibitor project, biochemical, flow cytometry beads, round 2 (AID 602145); conditions: GST-GFP binding to GSH beads; series mostly up to 100 µM; percent response (binding retained): at the top concentration

| SMILES | percent response (binding retained) |
| --- | --- |
| COc1ccccc1C(=O)NC(=S)Nc1sc2c(c1C(=O)O)CC(C)(C)OC2 | 97.3% (inactive) |
| CC1(C)Cc2c(sc(NC(=S)NC(=O)c3ccco3)c2C(=O)O)CO1 | 90% (inactive) |
| CCC1(C)Cc2c(sc(NC(=S)NC(=O)c3ccccc3)c2C(=O)O)CO1 (configuration not stated) | 93.9% (inactive) |
| O=C(NC(=S)Nc1sc2c(c1C(=O)O)CCOC2)c1ccccc1 | 89.5% (inactive) |
| CC1(C)Cc2c(sc(NC(=S)NC(=O)C3CCCCC3)c2C(=O)O)CO1 | 90.5% (inactive) |
| CC1(C)Cc2c(sc(NC(=S)NC(=O)c3cccs3)c2C(=O)O)CO1 | 90.7% (inactive) |
| CC(C)(C)C1Cc2c(sc(NC(=S)NC(=O)c3ccccc3)c2C(=O)O)CO1 (configuration not stated) | 92.7% (inactive) |
| Cc1cccc(C(=O)NC(=S)Nc2sc3c(c2C(=O)O)CC(C)(C)OC3)c1 | 99.6% (inactive) |
| Cc1ccc(C(=O)NC(=S)Nc2sc3c(c2C(=O)O)CC(C)(C)OC3)cc1 | 95.8% (inactive) |
| CC1(C)Cc2c(sc(NC(=S)NC(=O)c3ccc(F)cc3)c2C(=O)O)CO1 | 93.4% (inactive) |
| Cc1ccccc1C(=O)NC(=S)Nc1sc2c(c1C(=O)O)CC(C)(C)OC2 | 99.8% (inactive) |
| O=C(NC(=S)Nc1sc2c(c1C(=O)O)CC1(CCCC1)OC2)c1ccccc1 | 100% (inactive) |
